Screening results as filed in PubChem.
Hits are enriched below; roughly 2.7% of the tested compounds scored in any of these assays.
HIV Env fusion – blocks HIV Env-driven cell-cell fusion. inhibition, % at 12.3 µM. HeLa-JRFL Env/CEM21 cell fusion, luciferase. 360,000 tested, 1.1% active;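 active = mean replicate inhibition score of at least 50 and every replicate individually at or above 50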;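 note: 0% = plate neutral controls and 100% = maraviroc near 300 nM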
PAX8 inh HTS – PAX8 transcriptional activity inhibition; RMG-I TPO-luciferase reporter, SteadyGlo, 24 h; inhibition, % at 12.6 µM; 360,000 tested, 1.2% active; AID 652154;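 active = mean replicate inhibition at least 60% with every replicate also reaching 60%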;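 note: luciferase light reporting Pax8 driven TPO promoter activity; plate controls were median of neutral control wells for no effect and mitoxantrone controls for full effect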
GSIS activator – GLuc luminescence reporter in INS-1E cells, primary screen for activators of glucose-dependent secretion of insulin. INS-1E GLuc reporter insulin secretion, 2-3 h. activation, % at 16.6 µM. 370,000 tested, 0.61% active;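 active = lowest replicate activation of at least 40%, so every replicate reaches that level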;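 note: 0% = median of neutral control wells and 100% = median of IBMX positive control wells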
EWS-Fli inh – inhibitors of EWS/Fli oncoprotein transcriptional activity | A673 NR0B1-luciferase reporter, viability-normalised | inhibition, % at 12.6 µM | 350,000 tested, 0.67% active | AID 651661;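 active = mean inhibition of at least 50% after viability correction, with every replicate also passing that limit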;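 note: firefly luciferase signal divided by Alamar Blue viability fluorescence both relative to DMSO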
PGC1a acetyl inh – modulators of PGC1a acetylation; 350,000 tested, 0.17% active; AID 651687; inhibition, % at 15.6 µM; U2OS PGC1a acetylation, AlphaScreen anti-acetyl-lysine; with virally co-expressed GCN5 acetyltransferase;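 active = every replicate shows inhibition of at least 40%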;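 note: 0% = neutral control wells and 100% = positive control wells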
F508del corr – correctors of CFTR F508del function in bronchial epithelial cells; AID 720511; activity (quench increase), % at 7.58 µM; CFBE cells, YFP halide quenching; stimulated with forskolin plus potentiator P3; % fluorescence drop versus neutral controls; 350,000 tested, 0.36% active;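 active = mean added fluorescence quench of at least 8% versus neutral control, with both replicates also reaching 8%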;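 note: cells transiently co-express mutant CFTR-F508del with the halide-sensitive YFP; corrector assay measuring rescue of mutant channel to the surface after 24 h compound exposure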
* hit, by the source's call; u = inconclusive; x = not tested or not shown; [ ] = another dose, or the depositor's remark.

SMILES	HIV Env fusion	PAX8 inh HTS	GSIS activator	EWS-Fli inh	PGC1a acetyl inh	F508del corr
O=C(N[C@@H]1CC[C@@H](CCNS(=O)(=O)c2cccc(Cl)c2)O[C@H]1CO)c1ccc(F)cc1	12.8[16.7 µM]	0.9	-26.0	4.7	-0.5	-1.4
CC(C)c1nc2sc3c(NCc4ccco4)ncnc3c2c2c1COC(C)(C)C2	x	x	x	x	59.4*	x
CCCn1c(=S)[nH]c2cc(C(=O)N3CCCC(C(=O)OCC)C3)ccc2c1=O (stereo not given)	83.6*	x	x	x	-3.0	x
COc1ccc(CNc2nc3ccccc3n2CCN2CCCCC2)cc1	8.7	-14.8	2.2	10.2	x	1.5
C#CCn1c(S(=O)(=O)Cc2ccc(F)cc2)nc(-c2ccccc2)c1-c1ccccc1	66.2*	x	-25.5	x	-35.3	x
C[C@H](CO)N1C[C@H](C)[C@@H](CN(C)C(=O)Nc2ccc(-c3cccs3)cc2)OCc2cnnn2CCCC1=O	x	58.1	0.8	-7.6	u	1.2
O=C(C[C@@H]1CC[C@@H]2[C@H](COC[C@H](O)CN2C(=O)Nc2ccc(C(F)(F)F)cc2)O1)NCCc1ccncc1	x	-7.7	-17.8	-11.8	-5.8	-1.8
CC(=O)Nc1cccc(-c2ccnc3c2CC(C(=O)NCc2cccc(Cl)c2)O3)c1 (stereo not given)	-4.8	34.0	-16.8	63.1*	x	-0.7
C[C@H](CO)N1C[C@H](C)[C@H](CN(C)S(=O)(=O)c2ccc(F)cc2)Oc2ccc(NC(=O)Nc3ccc(F)cc3)cc2CC1=O	-31.4[16.7 µM]	x	-12.2	-15.1	-0.2	-1.5
O=C(C1CCCC1)N1CC(=O)N2[C@@H](CO)[C@H](c3ccc(-c4ccccc4F)cc3)[C@@H]2C1	x	x	4.2	5.9	x	-1.4
CC(=Nc1ccccc1O)c1sc2ccccc2c1O	-6.4	-54.9	x	-72.1	2.4	10.1*
CCC(c1nnnn1-c1ccc2c(c1)OCCO2)N1CCc2ccccc2C1 (stereo not given)	2.9	5.9	54.5*	0.6	x	2.3
CC(C)Cc1nc2oc3c(NCC4CCCO4)ncnc3c2c2c1CCC2 (stereo not given)	17.7	81.6*	x	x	1.2	x
C[C@H]1CCCCO[C@H](CN(C)C(=O)Nc2ccc(F)cc2)[C@@H](C)CN([C@@H](C)CO)C(=O)c2cc(NS(=O)(=O)c3ccc(F)cc3)ccc2O1	23.4[16.7 µM]	66.9*	-23.4	17.0	4.2	-2.3
COc1cccc(C(NC(C)=O)c2ccc3cccnc3c2O)c1 (stereo not given)	12.0	69.0*	-9.5	23.6	-1.4	3.6
CCn1c2ccccc2c2cc(/C=C(/C#N)C(N)=S)ccc21	56.6*	10.0	-15.5	18.2	x	1.1
C[C@H]1CN([C@@H](C)CO)C(=O)c2cc(/C=C/c3ccccc3)cnc2O[C@@H]1CN(C)C(=O)C1CCCCC1	-10.0[16.7 µM]	x	-30.8	-7.0	-1.6	-2.7
Cc1ccc(S(=O)(=O)N(C)C[C@H]2Oc3cc(C#Cc4ccncc4)ccc3S(=O)(=O)N([C@@H](C)CO)C[C@@H]2C)cc1	x	102.8*	-10.6	21.5	36.5	-0.1
COc1ccc(CNc2ncnc3c2[nH]c2ccccc23)cc1	22.2	-16.0	-35.9	5.9	-20.0	4.3
CCN(CC)c1ccc(/C=N/N2C(C)CCCC2C)c(O)c1 (stereo not given)	73.4*	-10.7	4.1	-14.6	x	-3.1
C[C@@H]1CCCCO[C@@H](CN(C)S(=O)(=O)c2ccc(F)cc2)[C@@H](C)CN([C@@H](C)CO)C(=O)c2cc(NS(=O)(=O)c3ccc(Cl)cc3)ccc2O1	-49.6[16.7 µM]	42.5	-38.0	4.7	9.2	0.5
CCN(CC)S(=O)(=O)c1cccc(C(=O)Nc2cc(C)cc(C)c2)c1	-26.2	x	x	x	-18.2	x
CCOc1ccc(Nc2nc(N)nc(CN3CCN(c4ccccc4F)CC3)n2)cc1	14.3	-22.2	-7.2	-6.3	-5.4	-0.9
CCOC(=O)c1c(CN2CCOCC2)oc2ccc(OC(C)=O)cc12	6.1	-8.5	-2.5	18.6	7.7	-7.5
C=C1CC2C3CC[C@@]4(OCOC45COCO5)[C@@]3(C)C(O)CC2[C@@]2(C)CCC(=O)C=C12 (stereo not given in full)	-34.1	64.2*	-13.7	x	5.7	x
SMILES	HIV Env fusion	PAX8 inh HTS	GSIS activator	EWS-Fli inh	PGC1a acetyl inh	F508del corr
CCCN(C)C[C@H]1Oc2ncc(C#Cc3ccc(OC)cc3)cc2C(=O)N([C@H](C)CO)C[C@H]1C	-0.9[16.7 µM]	x	-0.9	6.0	-3.1	1.6
CCOC(=O)C1CCCN(S(=O)(=O)c2ccc(-c3cc(C)no3)s2)C1 (stereo not given)	3.6	0.9	-19.9	6.0	-16.7	1.2
Cc1ccc(S(=O)(=O)N2C[C@H]3[C@H]4C(=O)N(C)C(=O)[C@H]4CC(=O)[C@H]3[C@@H]2c2ccccc2Cl)cc1	-45.2	-1.1	-5.0	-10.9	-4.2	-3.4
C[C@@H]1CN([C@@H](C)CO)C(=O)c2cc(NS(=O)(=O)c3ccc(Cl)cc3)ccc2O[C@@H](C)CCCCO[C@@H]1CN(C)C(=O)Nc1ccc(F)cc1	-88.3[16.7 µM]	5.5	-14.6	-4.6	2.9	2.0
C[C@H]1CN([C@@H](C)CO)C(=O)c2cc(NC(=O)CCC(F)(F)F)ccc2O[C@H]1CN(C)C	x	-13.9	7.6	1.5	5.0	-0.6
C#CC(=O)N(c1cccc(OC)c1)C(C(=O)NC1CCCC1)c1cccs1 (stereo not given)	x	x	145.8*	43.6	93.0*	-10.4
C[C@H](CO)N1C[C@H](C)[C@H](CN(C)S(=O)(=O)c2ccc(Cl)cc2)Oc2ccc(NC(=O)Nc3ccc(F)cc3)cc2CC1=O	-82.5[16.7 µM]	73.9*	-29.7	30.9	7.0	5.2
O=C(CSc1nc2ccccc2c(=O)n1CC1CCCO1)NCc1ccccc1 (stereo not given)	6.8	12.0	143.1*	-3.2	-4.7	3.0
COCC#Cc1ccc2c(c1)O[C@H](CN(C)CC1CCOCC1)[C@H](C)CN([C@H](C)CO)S2(=O)=O	-8.3[16.7 µM]	x	5.5	-10.6	5.1	2.9
CN(Cc1cnc2nc(N)nc(N)c2n1)c1ccc(C(=O)NC(CCC(=O)O)C(=O)O)c2ccccc12 (stereo not given)	64.3*	54.5	27.5	44.2	8.2	11.5*
CN(c1ccccc1)S(=O)(=O)c1ccc(Cl)c(C(=O)Nc2nc3ccccc3[nH]2)c1	71.8*	15.8	-32.4	x	1.3	x
CC(C)C#Cc1cnc2c(c1)C(=O)N([C@H](C)CO)C[C@@H](C)[C@@H](CN(C)C(=O)Nc1ccccc1F)O2	5.9[16.7 µM]	x	-11.6	-9.4	4.0	1.9
Cc1ccc(S(=O)(=O)N(C)C[C@@H]2OCCCC[C@@H](C)Oc3ccc(NC(=O)Nc4ccc(C(F)(F)F)cc4)cc3C(=O)N([C@H](C)CO)C[C@H]2C)cc1	56.6*[16.7 µM]	51.3	13.8	-0.9	3.3	6.0
O=c1[nH]c2ccccc2cc1CN(Cc1cccnc1)S(=O)(=O)c1ccc(Cl)cc1	4.5	20.7	4.9	-0.7	x	3.0
CN(C)c1nc(C=C(C#N)C#N)c(Cl)n1-c1ccc(F)cc1	-61.2	68.1*	8.5	38.0	-31.9	1.1
Cc1ccc(S(=O)(=O)N(C)C[C@H]2Oc3ccc(NC(=O)Nc4cccc5ccccc45)cc3C(=O)N([C@H](C)CO)C[C@@H]2C)cc1	65.5*[16.7 µM]	9.7	27.8	3.6	-2.7	1.0
